# Source: PubChem
# The full list was thinned out, with hits kept by preference.
# Cycloheximide cs: affects cycloheximide protein synthesis inhibition readout, counter-screen. AID 2314. 300,000 tested, 12% active. max response, %. cell reporter, cycloheximide protein synthesis inhibition counterscreen; in the data active = max response mostly above about 13%, no sharp cut-off; inactive = mostly below about 14%; also: read at 38.3 µM for the half of the compounds with a filed dose; 0% is about no effect
# Tb PYK inh: T. brucei pyruvate kinase inhibition | Q57TT1 | TbPYK enzyme, Kinase-Glo Plus ATP luminescence, 45 min | Potency, µM (series often up to 76.8 µM), for the others: top-dose activity, negative = inhibition, actives largely listed as inhibitors | 410,000 tested, 0.12% active | AID 624173; also: potency is read from the fitted curve at half-maximal effect; % is scaled to controls: 0 for no effect and ±100 for the full control effect; nearly all actives have a fitted effect of over 50% in size
#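 Luminescence from Kinase-Glo Plus, added after a 45-minute room-temperature reaction, served as the end-point read-out. The enzyme and substrate were preincubated with compound before ADP (130 uM final) initiated turnover. Concentration-effect curves came from normalized qHTS data.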
# RE007 growth inh: less growth of the S. pombe RE007 Vpr strain. Potency, µM (top dose mostly 92.2 µM), without a hit: at the top dose activity change, negative = less growth, actives largely listed as inhibitors. 360,000 tested, 0.21% active. AID 651644. S. pombe RE007 Vpr strain, BacTiter-Glo ATP luminescence, 24 h; active = well fitted falling curve with a large enough effect; inconclusive = small, poorly fitted or top-dose-only effect; inactive = no such curve, though single readings can be large or run the other way; also: potency is read from the fitted curve at half-maximal effect; % is scaled to controls: 0 for no effect and ±100 for the full control effect; nearly all actives have a fitted effect of over 50% in size
#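 Fission yeast strain RE007, carrying one chromosomally integrated HIV-1 vpr copy, was seeded at OD 0.01 in PMG+AL medium with 23 nL pinned compound. After 24 h at 30 °C and 99% humidity, viability was read by BacTiter-Glo luminescence.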
# Shiga inhibitor: blocks Shiga toxin action in Vero cells. Vero cells, Shiga toxin protein synthesis inhibition reporter. inhibition, % at 38.7 µM. 290,000 tested, 9.2% active. AID 2315; in the data active = inhibition mostly above about 28%, no sharp cut-off; inactive = mostly below about 43%; also: 0% is about no effect
# FBPA Giardia inh: Giardia lamblia aldolase inhibition; Potency, µM (doses to about 59.6 µM), for the others: at the top dose activity, negative = inhibition, actives largely listed as inhibitors; purified Giardia FBPA; A8B2U2; 290,000 tested, 0.71% active; AID 2451; also: potency is read from the fitted curve at half-maximal effect; % is scaled to controls: 0 for no effect and ±100 for the full control effect; nearly all actives have a fitted effect of over 55% in size
#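 Giardia FBPA (40 nM reagent) was preincubated 10 min at RT with compound (up to 57.5 uM final), then substrate plus GAPDH/TPI/NAD/arsenate coupling system with diaphorase/resazurin was added; resorufin fluorescence (525/598 nm) was read after 20 min.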
# LmPK inh: blocks Leishmania mexicana pyruvate kinase activity | Potency, µM (titrated, usually from 57.5 µM), for inactives: at the highest dose activity change, negative = inhibition, actives largely listed as inhibitors | Q27686 | purified LmPK, Kinase-Glo ATP luminescence, 1 h | 290,000 tested, 0.37% active; also: potency is read from the fitted curve at half-maximal effect; % is scaled to controls: 0 for no effect and ±100 for the full control effect
# Target sequence (Q27686 whole entry, looked up): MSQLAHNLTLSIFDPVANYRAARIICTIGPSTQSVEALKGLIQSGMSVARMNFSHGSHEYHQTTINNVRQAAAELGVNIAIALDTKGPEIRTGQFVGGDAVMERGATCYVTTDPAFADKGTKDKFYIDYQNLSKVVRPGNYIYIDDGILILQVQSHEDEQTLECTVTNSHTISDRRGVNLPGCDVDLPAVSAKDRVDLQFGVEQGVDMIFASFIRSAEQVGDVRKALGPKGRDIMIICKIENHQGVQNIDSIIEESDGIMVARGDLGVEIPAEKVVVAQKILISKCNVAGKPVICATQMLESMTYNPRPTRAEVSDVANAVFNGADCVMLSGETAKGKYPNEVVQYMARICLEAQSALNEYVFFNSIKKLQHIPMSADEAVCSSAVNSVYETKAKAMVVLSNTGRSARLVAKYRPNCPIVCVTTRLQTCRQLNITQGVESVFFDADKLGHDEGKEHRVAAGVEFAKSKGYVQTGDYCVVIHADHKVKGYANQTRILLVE
#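 qHTS format; LmPK 0.1 nM; substrates PEP 0.5 mM and ADP 0.1 mM. One-hour room-temperature incubation, then coupled luciferase luminescence; 0.5 nM enzyme wells mark activation.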
# The depositor's hits bear a star; ? = inconclusive; . = not tested or not shown; [ ] = remark or other dose. Unless noted, calls follow the shape of the dose curve; as a rule, active = well fitted curve in the direction sought with a large enough effect; inconclusive = small, poorly fitted or top-dose-only effect, or another doubt; inactive = no such curve, though single readings can be large; an effect the other way counts as inactive or inconclusive.
SMILES,Cycloheximide cs,Tb PYK inh,RE007 growth inh,Shiga inhibitor,FBPA Giardia inh,LmPK inh
CCCOc1ccc(C(=O)Nc2ccc(N(C)C)cc2)cc1,47*,-15%,-5%,141*,6%,2%
Cc1ccc2oc(C(=O)NCCC3CCCCO3)c(C)c2c1 (stereo not given),26*,-13%,-9%,63*,.,-3%
Cn1cccc([N+](=O)[O-])c1=O,.,-6%,-7%,.,.,.
Cc1nc(/N=C(\N)NC(=O)c2ccccc2)nc2ccccc12,50*,4%,-12%,52*,-2%,7%
Cc1ccc(C(=O)NC(=S)NCCCN2CCOCC2)cc1,20,1%,-13%,50*,2%,-3%
Cc1ccccc1CSc1ccc(-c2cccs2)nn1,.,-1%,.,.,.,.
COc1ccc(N=C2NC(=O)S/C2=C\c2ccc(N(C)C)cc2)cc1,34*,-4%,-16%,60*,3%,-8%
COc1ccc(N/C=C(\C#N)S(=O)(=O)c2ccc(Cl)cc2)c(OC)c1,-4,-19%,-1%,3,3%,4%
COc1ccc(OC)c2[nH]c(=O)c(CCNC(=O)Cc3cccs3)cc12,-2,0%,7%,-7,?,1%[11.5 µM]
Cc1noc(C)c1C(=O)N1CCC2(CC1)CCN(c1ccncc1)CC2,.,-1%,.,.,3%,.
O=C(COc1ccc(Cl)cc1Cl)NC(=O)N1CCOCC1,35*,2%,-2%,93*,0%,-4%
CC(C)(C)c1nnc(NC(=O)c2ccc(Cl)nc2)s1,3,5%,-5%,-2,5µM*,9%
COc1ccc(S(=O)(=O)N2CCC(N3CCN(Cc4ccccc4)C(=O)C3=O)CC2)cc1,.,3%,.,.,.,.
COc1cc(NC(=S)NCCc2ccccc2)c(OC)cc1NC(=O)CC(C)C,-2,-17%,-2%,-17,-12%,13%
CCN(CC)c1ncnc2c1[nH]c1ccccc12,-3,-3%,-10%,-22,-6%,-1%
COc1ccccc1Oc1ncnc2c1cnn2-c1ccccc1,43*,3%,-4%,117*,-13%,-3%
COc1ccc(-c2cc(C(=O)NC(C)C)no2)cc1,27,0%,-10%,58*,-1%,-6%
CC(C)Oc1ccc(N2C(=O)c3ccccc3C2=O)cc1,18*,8%,?,35,4%,-3%
CC1CCN(C(=O)c2cc(-c3ccc(Cl)cc3)on2)CC1,.,-1%,.,.,.,.
Cc1occc1C(=O)Nc1ccc2c(c1)CCC2,48*,-21%,?,103*,-11%,13µM*
O=C(C#Cc1ccccc1)Nc1cccc(F)c1,60*,9%,?,128*,3%,0%
CCOC(=O)c1sc(Nc2nc3cc4c(cc3s2)OCO4)cc1C,43*,-9%,1%,82*,-11%,2%
C[C@H](NCc1ccccc1)c1ccccc1,-11,.,.,-10,-1%,.
O=C(Oc1ccccc1)c1ccc(COC(=O)c2cnccn2)cc1,22*,0%,13%,30,-1%,?
COC(=O)COc1cccc(NC(=O)COc2ccccc2)c1,1,-2%,-18%,0,0%,-5%
SMILES,Cycloheximide cs,Tb PYK inh,RE007 growth inh,Shiga inhibitor,FBPA Giardia inh,LmPK inh
CC(C)(C)OC(=O)C[C@@H]1C/C=C\C[C@H](CC(=O)NCCO)C(=O)N[C@@H](Cc2ccccc2)COC1=O,.,2%,8%,.,.,.
O=C(Cc1ccc(Cl)cc1)N1CCN(c2ccccc2)CC1,31*,3%,-3%,63,6%,1%
Cc1nc(N2CCCCC2)sc1C(=O)c1cccc([N+](=O)[O-])c1,37*,2%,6%,84*,-8%,1%
Cn1ncc(Cl)c1C(=O)Nc1nc2ccc(Cl)cc2s1,66*,-16%,-24%,56*,-11%,-25%
COc1ccc(-n2nc([N+](=O)[O-])c(=NCc3ccc4c(c3)OCO4)n2O)cc1,55*,-5%,-25%,65*,0%,-4%
Cc1oc(S(=O)(=O)N2CCCCC2)cc1NC(=O)Nc1ccc(Cl)cc1,-3,6%,8%,16,2%,5%
CCOC(=O)Cc1nnc(NC(=O)CSc2nnc3c(n2)[nH]c2ccccc23)s1,-2,0%,3%,-8,0%,-3%
Cc1cc(C)cc(OCC(=O)Nc2ccc3c(c2)C(=O)c2ccccc2C3=O)c1,20*,-1%,11%,46*,-19%,-1%
CC(=O)c1ccc(NC(=O)CCc2ccc(C)o2)cc1,13*,-5%,20%,16,6%,4%
CSc1cccc(NC(=S)Nc2cc(C)ccc2C)c1,7,-2%,-1%,6,-7%,1%
CCOc1ccc(OCCCC(=O)NCCc2ccc(OC)cc2)cc1,6,-5%,2%,-22,.,-3%
CC(C)C[C@H](NC(=O)[C@H](Cc1cnc[nH]1)NC(=O)[C@@H](N)Cc1cnc[nH]1)C(=O)NCC(=O)NCC(=O)N[C@@H](C)C(=O)N[C@@H](CCCCN)C(=O)N[C@@H](CCC(N)=O)C(=O)N[C@@H](C)C(=O)NCC(=O)N[C@@H](CC(=O)O)C(=O)N[C@H](C(=O)O)C(C)C,-2,.,.,-17,-19%,.
CSc1ccccc1-c1nnc(-c2ccccc2)o1,59*,1%,?,95*,-8%,-23%
O=C(O)c1cccc(N2CCCC2=O)c1,5,-1%,0%,-11,1%,5%
COc1ccc(NC(=O)N2CCCc3ccccc32)c(OC)c1,17*,-4%,2%,44,7%,0%
O=C1N=C(N2CCCCC2)SC1=C1CCCC1,26*,-2%,-8%,45*,-5%,3%
O=C(CCCC(=O)N/N=C\c1ccccn1)N/N=C\c1ccccn1,0,-11%,10%,-20,-2%,3%
CC1=C(O)C(=O)C(C2=C(O)C(=O)C(C)=C(O)C2=O)=C(O)C1=O,.,2%,-15%,.,.,.
O=C(Nc1cccc(Cl)c1)c1ccc(F)c(S(=O)(=O)NCc2ccc3c(c2)OCO3)c1,21*,-21%,4%,-1,-7%,3%
COC(=O)[C@@]1(Cc2ccccc2)[C@H]2c3cc(C(=O)N(C)C)n(Cc4ccc(S(C)(=O)=O)cc4)c3C[C@H]2CN1C(=O)c1ccccc1,.,.,.,.,2%,.
O=C(c1ccccc1)N1N=C(c2ccccc2)CC1c1cccs1 (stereo not given),9,-6%,-2%,-14,8%,-5%
CN(Cc1ccccc1)c1nc2c(S(=O)(=O)c3cccc(Cl)c3)nnn2c2ccsc12,.,3%,.,.,.,.
Cc1ccc(C(=O)Nc2ccc(S(=O)(=O)NCc3ccco3)cc2)cc1,38*,-3%,14%,36*,-4%,10%
CC(/C=C/c1ccco1)=N\NC(=O)c1cc(C)[nH]n1,3,-7%,-12%,3,?,2%
O=C(N/N=C1\CCc2ccccc21)c1ccccc1Cl,53*,-1%,-8%,96*,-1%,-9%
Cc1ccc(NC(=O)COC(=O)c2ccccc2-c2nc3ccccc3s2)c(C)c1,-3,-2%,0%,-13,-5%,2%
CCc1ccc(OC(C)C(=O)N(Cc2ccco2)C2CCS(=O)(=O)C2)cc1 (stereo not given),-2,-4%,-1%,24,4%,-4%
COc1ccc(N2C(=O)CCSC23C(=O)N(Cc2ccc(F)cc2)c2ccccc23)cc1Cl (stereo not given),.,-3%[15.4 µM],.,.,.,.
